# Records with an inconclusive call do not appear. Entries that show only a call come without a potency. The source made the active and inactive calls. The call rests on the fitted dose curve; in most records, active means well fitted curve in the direction sought with a large enough effect; inconclusive means small, poorly fitted or top-dose-only effect, or another doubt; inactive means no such curve, though single readings can be large; an effect the other way counts as inactive or inconclusive.
# Test: qHTS for Inhibitors of Plasmodium falciparum (HB3) proliferation (AID 504318); further: nearly all actives have a fitted effect of over 60% in size
# Details: P. falciparum HB3 in erythrocytes, SYBR Green DNA, 72 h; series mostly up to 7.21 µM
# In short: (§1)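 Erythrocytes infected with P. falciparum line (0.3% parasitemia, 2.5% hematocrit final) incubated with compounds 72 h at 37 °C, 5% CO2; SYBR Green lysis buffer added, fluorescence read next day. Normalized to 0.29 uM artemisinin and DMSO.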
row,Compound,Potency
1,CCN(CCNC(=O)[C@H]1C=C(OC)C(=O)C[C@H](c2ccccc2)[C@@H]1C)C(C)=O,inactive
2,C=C(C)CCCN1C=C(C(=O)OCC)C(c2ccccc2)NC1=O (stereo not drawn),inactive
3,COCC=CC1=CC2=CC(=O)C(C)(OC(=O)c3cnc4ccccc4n3)C(=O)C2=CN1CC(C)C (stereo not drawn),inactive
4,CC(Nc1oc(-c2ccccc2)nc1-c1ccccc1)c1ccccc1 (stereo not drawn),inactive
5,CCOC(=O)CN1C(=O)NC(c2ccc(Br)cc2)C(C(C)=O)=C1C (stereo not drawn),inactive
6,Cc1cc(C)c(-c2cc([C@H](C)ON=C[C@@H](C)[C@H](OCc3ccccc3)C(C)C)on2)c(C)c1,inactive
7,C=C(C)C(O)C=Cc1ccccc1OC (stereo not drawn),inactive
8,C#CC[C@@]1(C(=O)OC)C=C[C@@H](C)[C@H](c2ccccc2Br)N1C(=O)C(F)(F)F,inactive
9,C=C(Nc1ccc(OC)cc1)C(=O)OC,inactive
10,C#CCN1C(=O)CC[C@@]23C1=NC(C(=O)OC)=C(C(=O)OC)[C@@H]2N(CC=C(C)C)c1ccccc13,inactive
11,CCCCCCCc1cc2ccccc2c2c(C(=O)OC)c(C)c(C(=O)OC)n12,inactive
12,C=CC[C@@H]1C=C[C@H](ON=C2c3cc(OC)ccc3O[C@H](c3cccc(OC)c3)[C@@H]2O)[C@H](CO)O1,inactive
13,CCCCc1cc2c(cn1)=C(OC(=O)c1ccco1)C(C)(OC(=O)CC)C(=O)C=2 (stereo not drawn),inactive
14,C=CCC12C=C(OC)C(=O)C(C1=O)C1c3ccccc3CC12 (stereo not drawn),inactive
15,CC(C)(C(O)c1ccc([N+](=O)[O-])cc1)[N+](=O)[O-] (stereo not drawn),inactive
16,COc1cccc(C(CC2=CCCCC2)NC(=O)C(F)(F)F)c1 (stereo not drawn),inactive

# Test: qHTS for Inhibitors of Plasmodium falciparum (CP250) proliferation (AID 504320)
# Details: P. falciparum CP250 in erythrocytes, SYBR Green DNA, 72 h; series mostly up to 6.7 µM
# In short: as §1
row,Compound,Potency
1,CCN(CCNC(=O)[C@H]1C=C(OC)C(=O)C[C@H](c2ccccc2)[C@@H]1C)C(C)=O,inactive
2,CCCCCCCC1Cc2ccccc2C(C(C(=O)OC)C(=O)OC)N1C(=O)OC (stereo not drawn),inactive
3,C=C(C)CCCN1C=C(C(=O)OCC)C(c2ccccc2)NC1=O (stereo not drawn),inactive
4,C[C@@H]1C=CCCO[C@]12C(=O)N(Cc1ccccc1C(F)(F)F)c1cccc(Br)c12,inactive
5,COCC=CC1=CC2=CC(=O)C(C)(OC(=O)c3cnc4ccccc4n3)C(=O)C2=CN1CC(C)C (stereo not drawn),inactive
6,C=CCN1c2ccccc2[C@]23CCC(=O)N(CCc4ccccn4)C2=NC(C(=O)OC)=C(C(=O)OC)[C@H]13,inactive
7,CC(C)OC(=O)[C@@H]1CC[C@H](C)[C@@H](CCC[C@@H]2CC=C[C@H](CC#N)O2)O1,inactive
8,CC(C)=CCCC(C)=CCN1C(=O)[C@]2(OCCC=C[C@H]2C)c2ccccc21,inactive
9,COC(=O)C1=C(C)N(Cc2ccccc2)C(=NCc2ccccc2)NC1c1ccccc1 (stereo not drawn),inactive
10,COc1ccc2c(c1)[C@@H](NC(=O)C(F)(F)F)C1CCCCC21c1ccccc1 (stereo partly drawn),inactive
11,COC(=O)CC=C1c2ccccc2C[C@H](OC)[C@@H]1C,inactive
12,CC(Nc1oc(-c2ccccc2)nc1-c1ccccc1)c1ccccc1 (stereo not drawn),inactive
13,CCOC(=O)CN1C(=O)NC(c2ccc(Br)cc2)C(C(C)=O)=C1C (stereo not drawn),inactive
14,Cc1cc(C)c(-c2cc([C@H](C)ON=C[C@@H](C)[C@H](OCc3ccccc3)C(C)C)on2)c(C)c1,inactive
15,COCOc1c2c(c(OCOC)c3c(OCOC)cccc13)C(=NNS(=O)(=O)c1ccc(C)cc1)C1=C2CCCC1,inactive
16,CCCCCCCC1=Cc2ccccc2C(C(C(=O)OC)C(=O)OC)N1C(=O)OC (stereo not drawn),inactive
17,COC(=O)N[C@@H](c1ccccc1)C(C(=O)OC)C(=O)OC,inactive
18,C=C(C)C(O)C=Cc1ccccc1OC (stereo not drawn),inactive
19,C#CC[C@@]1(C(=O)OC)C=C[C@@H](C)[C@H](c2ccccc2Br)N1C(=O)C(F)(F)F,inactive
20,Cc1ccccc1Nc1oc(-c2ccccc2)nc1C=Cc1ccccc1,inactive
21,C=C(Nc1ccc(OC)cc1)C(=O)OC,inactive
22,C#CCN1C(=O)CC[C@@]23C1=NC(C(=O)OC)=C(C(=O)OC)[C@@H]2N(CC=C(C)C)c1ccccc13,inactive
23,COc1ccc2c(c1)[C@@]1(OCCC=C[C@@H]1C)C(=O)N2Cc1ccc(F)cc1,inactive
24,CCC=C1C(=O)[C@]2(C(=O)c3ccccc3)C[C@H]3CCC(CCC)(C2=O)[C@@]13OC,inactive
25,CCCCCCCc1cc2ccccc2c2c(C(=O)OC)c(C)c(C(=O)OC)n12,inactive
26,CC12C=C(C=Cc3ccc(C(F)(F)F)cc3)C(C)(C1)C(c1ccc(C(F)(F)F)cc1)CC2=O (stereo not drawn),inactive
27,C=CC[C@@H]1C=C[C@H](ON=C2c3cc(OC)ccc3O[C@H](c3cccc(OC)c3)[C@@H]2O)[C@H](CO)O1,inactive

# Reference: PubChem BioAssay (NCATS)
